Compound activity as filed in PubChem BioAssay.
Hits are enriched below; roughly 27% of the tested compounds scored in any of these assays.
Cav32 inh: Cav3.2 calcium influx blockers – cell-based, Fluo-4 calcium fluorescence, FDSS, MLSMR library, primary screen. hit rate 4% among 100,000. B-score at 10 µM. Cav3.2-expressing cells; hits give low values;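 active means single-dose well whose peak fluorescence ratio is a statistical outlier from its plate by either plate-standardised score or position-corrected B-score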
CYP2C19 act: human CYP2C19 activators, primary screen, biochemical, luminescence; 96,000 tested, under 10 active; Cytochrome P450 2C19 (Homo sapiens), P33261; activation factor at 5 µM; recombinant CYP2C19, luciferin-H EGE luminescence; hits give high values; 0 = fully inhibited enzyme, 1 = untreated enzyme;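 active means activation factor of at least 2 at 5 µM in the primary screen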;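 further: 0 = wells with 2.5 mM tranylcypromine and 1 = vehicle-only wells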
CYP2C9 inh: blockers of cytochrome P450 2C9 activity – biochemical, luminescence, ADME assay, primary screen; P11712; CYP2C9 Supersomes, luciferin-H conversion; inhibition, % at 5 µM; hit rate 20% among 96,000; AID 777, 2007;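 active means blocking of liver enzyme CYP2C9 beyond about 50% at 5 µM, limit read from the data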
CYP2C19 inh: blockers of cytochrome P450 2C19 activity – biochemical, luminescence, ADME assay, primary screen | hit rate 21% among 96,000 | CYP2C19 Supersomes, luciferin-H EGE luminescence, 30 min | inhibition, % at 5 µM | P33261;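 active means CYP2C19 inhibition above a set limit at 5 µM in the primary screen, cut at about 50% in these data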;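 further: plate controls were negative control wells for no effect and 2.5 mM tranylcypromine positive control for full effect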
CYP2C9 activ: human CYP2C9 activators, primary screen, biochemical, luminescence; Cytochrome P450 2C9 (Homo sapiens), P11712; recombinant CYP2C9, luciferin-H conversion; hits give high values; factor 1 = untreated enzyme, 0 = blocked; activation factor at 5 µM; hit rate 1.4% among 96,000; AID 1024, 2008;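 active means activation factor of 2 or more for CYP2C9 at a 5 µM dose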;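 further: 0 = sulfaphenazole-blocked wells and 1 = vehicle-only wells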
Active calls of the source: *; · = no result given.

SMILES | Cav32 inh | CYP2C19 act | CYP2C9 inh | CYP2C19 inh | CYP2C9 activ
O=c1ccc(/C=C/c2ccccc2)nn1Cc1ccc(Cl)cc1Cl | 0.58 | 0.7 | 42 | 27 | 0.6
CCOC(=O)C(C)Sc1nc(-c2ccc(OC)cc2)nc2c1c(=O)n(C)c(=O)n2C (stereo unspecified) | · | 0.9 | 11 | 7 | 0.9
Cc1nc(=O)c(-c2ccccc2)c(C)n1-c1ccccc1O | -0.038 | 0.8 | 10 | 17 | 0.9
COCC(=O)NC1CCN(CC(=O)Nc2ccc(OC)cc2[N+](=O)[O-])CC1 | 0.5 | 0.8 | -20 | 16 | 1.2
CCOc1ccc2c(C)c(C(=O)O)oc2c1OCC | 0.65 | 1.1 | -14 | -6 | 1.1
O=[N+]([O-])c1cc(C(F)(F)F)ccc1Sc1ccc2ccccc2n1 | 0.45 | 1 | -3 | -2 | 1
COc1ccccc1Nc1nc(-c2sc(NC(=O)CC(C)C)nc2C)cs1 | 0.023 | 0.8 | 54* | 15 | 0.5
O=C(Nc1cccc(-c2cn3ccsc3n2)c1)c1ccccc1 | 1.1 | 0.4 | 85* | 59* | 0.2
CSc1nc(C)c2c(c1C#N)CCCC2 | -0.96 | 0.8 | -27 | 18 | 1.3
CCOC(=O)C(C)Sc1cc(CS(=O)(=O)c2ccccc2)nc(-c2ccccc2)n1 (stereo unspecified) | -5.8* | 0.2 | 96* | 77* | 0
C=CCOc1c(CNc2ncn[nH]2)cccc1OC | 0.51 | 0.9 | 5 | 12 | 1
CCC(C)(C)n1nnnc1C(c1cc2ccc(OC)cc2[nH]c1=O)N1CCc2ccccc2C1 (stereo unspecified) | -3.7 | 0.8 | 73* | 18 | 0.3
COC(=O)[C@H](CCSC)NS(=O)(=O)c1ccccc1Br | -0.34 | · | · | · | ·
Cc1cc(NC(=O)CSc2nc3ccsc3c(=O)n2NC(=O)c2ccccc2)no1 | 0.48 | · | · | · | ·
Cc1c(C(=O)N2CCCCC2)sc(NC(=O)C(C)C)c1C#N | 2.4 | 0.4 | 68* | 62* | 0.3
CN(C)Cc1c(O)ccc2c3c(c(=O)oc12)CCCCC3 | 0.14 | 1 | -17 | 0 | 1.2
NCCCC[C@@H]1NC(=O)c2cc([N+](=O)[O-])cc(I)c2SC[C@@H](C(N)=O)NC(=O)[C@H](Cc2ccc(O)cc2)NC1=O | 1 | · | · | · | ·
COc1cccc(-c2nc(CS(=O)(=O)CC(=O)NCCC(C)C)c(C)o2)c1 | -3.1 | · | · | · | ·
CCCC1(CCC)NC(=O)N(CC(=O)Nc2cccc(OC)c2)C1=O | 0.064 | 1 | 0 | 4 | 1
CCC(O)c1cc2c(cc1NC(=O)c1ccc(C)cc1)OCCO2 (stereo unspecified) | 0.035 | 0.4 | 76* | 64* | 0.2
CCCC[C@@H]1C[C@H]1[C@@H](NC(=O)c1ccco1)c1ccc(C(=O)OC)cc1 | -1.1 | · | · | · | ·
COc1ccc(-c2nnc(NC(=O)c3ccc(S(=O)(=O)N4CCCc5ccccc54)cc3)o2)cc1 | · | 1 | 54* | -1 | 0.5
COc1ccccc1Oc1ccc(S(=O)(=O)N2CCCC2)cc1 | -2.6 | 0.4 | 78* | 56* | 0.2
Cc1ccc(C)c(N2CCN(C(=O)c3cn(C)c4ccc(S(=O)(=O)N(C)C)cc4c3=O)CC2)c1 | 1.4 | 0.6 | 3 | 38 | 1
COc1ccc(N2Cc3cccc(C(=O)NC(C)CCc4ccco4)c3C2=O)cc1 (stereo unspecified) | -0.81 | 0.2 | 92* | 85* | 0.1
SMILES | Cav32 inh | CYP2C19 act | CYP2C9 inh | CYP2C19 inh | CYP2C9 activ
COc1cccc(OC)c1C(=O)N1CCN(S(=O)(=O)c2ccccc2)CC1 | · | 0.5 | 74* | 53* | 0.3
CCn1cc(C(=O)OCC(=O)NCc2ccc3c(c2)OCO3)c(=O)c2ccc(C)nc21 | 0.97 | 0.8 | 27 | 22 | 0.7
Cc1noc(C)c1S(=O)(=O)NCc1ccc2c(c1)OCO2 | 0.42 | 0.1 | 98* | 93* | 0
O=C(NCc1cccs1)C1CCN(c2nccs2)CC1 | -0.17 | 0.2 | 56* | 84* | 0.4
O=C(NCCC1=CCCCC1)C1CCCN(S(=O)(=O)c2ccc(F)cc2)C1 (stereo unspecified) | 0.094 | 0.9 | 10 | 12 | 0.9
CCCCC1=CC2=CC(=O)C(C)(OC(=O)CC)C(=O)C2=CN1C1CCCC1 (stereo unspecified) | 1.4 | · | · | · | ·
Cc1n[nH]c(C)c1S(=O)(=O)N1CCCCCC1 | 0.33 | 0.6 | 11 | 38 | 0.9
COc1ccc(C(=O)O/N=C(\C)c2ccccc2)cc1 | -1.1 | 0.5 | 88* | 52* | 0.1
CCOC(=O)C1CCN(C(=O)CN(c2ccc(OC)cc2)S(=O)(=O)c2c(C)nn(C)c2C)CC1 | 0.12 | 0.7 | 49 | 31 | 0.5
Cc1cc(N2C(=O)CC(N3CCN(c4ccc(C(=O)c5cccs5)cc4)CC3)C2=O)no1 (stereo unspecified) | 0.1 | 0.8 | 59* | 25 | 0.4
O=C(COc1cccc2cccnc12)N/N=C1\SCC(=O)N1Cc1ccccc1 | 1.7 | 0.9 | 7 | 14 | 0.9
CC(C)CCn1c(CN2CCN(c3cccc(Cl)c3)CC2)nc2c1c(=O)n(C)c(=O)n2C | -5.4 | · | · | · | ·
CC1CN(C2CCN(S(=O)(=O)c3ccc4ccccc4c3)CC2)CC(C)O1 (stereo unspecified) | 0.37 | 0.9 | -61 | 11 | 1.6
Cc1cc(C)cc(NS(=O)(=O)c2ccc(NC(=S)NC(=O)c3ccc(Br)o3)cc2)c1 | -3 | 0.7 | 74* | 27 | 0.3
COC(=O)c1cc2sc(Cl)cc2n1CC(=O)Nc1ccc(OC)c(OC)c1OC | -1.8 | 0.7 | 9 | 27 | 0.9
CCOC(=O)C(C)Sc1ncc(OC)c(=O)[nH]1 (stereo unspecified) | 0.091 | 1 | -3 | 3 | 1
Cc1ccccc1Nc1nc(CSc2nnnn2-c2ccccc2)cs1 | -3.2 | 0.1 | 51* | 94* | 0.5
N/C(=N\c1nc2c(c(=O)[nH]1)CCCC2)Nc1ccc(Oc2ccccc2)cc1 | -1.9 | · | · | · | ·
Cc1cccc(-c2cc(C(=O)Nc3sc(C)c(C)c3C(N)=O)c3ccccc3n2)c1 | · | 1 | 69* | 0 | 0.3
Cc1cccc(CSc2nnc(-c3ccccn3)n2N)c1 | -0.23 | 0.4 | -42 | 60* | 1.4
Cc1cccc(NC(=O)CSc2nc3ccc(NC(=O)CSc4nnnn4-c4ccccc4)cc3s2)c1C | · | 0.8 | 68* | 19 | 0.3
COC(=O)c1cccc(NC(=O)CSc2nc3cccnc3n2C)c1 | -2.6 | 0.3 | 59* | 68* | 0.4
Cc1ccccc1C(=O)NC(=S)Nc1sc2c(c1C#N)CCC(C)C2 (stereo unspecified) | -0.66 | 0.7 | 63* | 34 | 0.4
COc1ccc(C(=O)Nc2ccc(N3CCCC3)cc2)cc1 | · | 0.9 | -27 | 12 | 1.3
COc1ccc(CCNc2oc(COc3ccccc3F)nc2C#N)cc1OC | -5.1* | 0 | 91* | 96* | 0.1
CCN(CC)Cc1c(CC(C)C)oc(C)c1C(=O)O | -0.034 | 1.1 | -16 | -9 | 1.2
Cc1ccc(S(=O)(=O)NCc2cn3c(C)csc3n2)cc1 | 0.43 | 0.8 | -9 | 20 | 1.1
